For 16 compounds, z-score results are on record in PubChem BioAssay.

The nature of the assay: adipocyte viability effects, profiling panel, cell-based, 3T3-L1 adipocytes, calcein-AM fluorescence, 48 h, basal (AID 1163). Note: test concentration not given here. Particulars: 3T3-L1 adipocytes viability, higher = more signal.
Consider `CCOC(=O)C1=C[C@@H](c2ccccc2)N(S(=O)(=O)c2ccc(C)cc2)[C@H]1c1ccccc1Cl`, for which the z-score is -0.426.

Consider `COC(=O)c1c2oc(c1C(=O)OC)C(=O)N(Cc1ccccc1)Cc1cn(nn1)C[C@H](Cc1ccccc1)NC(=O)N[C@H](CO)CC2`, for which the z-score is 0.92.

As to `O=C(CS)NCCCCCNC(=O)[C@@H]1C[C@@H]2C(=O)N3CCC[C@H]3C(=O)N2[C@@H]1c1cccc(OCCO)c1`, the z-score was 0.195.

As to `C=C[C@@H](COC(C)=O)N(C(=O)OC(C)(C)C)S(=O)(=O)c1ccc(Br)cc1`, the z-score is 0.104.

Consider `COc1cccc(/C=C/C=O)c1`, for which the z-score was -0.132.

Consider `COc1ccc(CN(C2=CC[C@@]3(C(N)=O)C(=O)C(Cl)=C(Cl)C(=O)[C@@]3(C#N)C2)S(=O)(=O)c2ccc(Br)cc2)cc1`, for which the z-score was 0.167.

With `O=C1O[C@@H](c2ccccc2)[C@@H](c2ccccc2)N2[C@@H](c3ccc(O)cc3)[C@]3(C(=O)Nc4ccc(C#CC5=CCCCC5)cc43)[C@@H](C(=O)NC[C@H](O)c3ccccc3)[C@H]12`, the z-score is 0.294.

As to `Cc1ccccc1C(O)C1C=CC2C(=O)N(C)C(=O)C2N1N(c1ccccc1)c1ccccc1` (stereo unspecified), the z-score was -1.41.

`CCOC(=O)[C@H]1[C@@H]2C(=O)N3CCC[C@H]3[C@H](O[Si](C(C)C)(C(C)C)C(C)C)[C@H]2C=C2CCN(S(=O)(=O)c3ccc(C)cc3)C[C@H]21`: the z-score is 0.302.

On to `CC(CO)N1C(=O)[C@@H]2[C@H]3C(=O)OCC=C[C@H]3OC23C=CCN(C(C)(C)C)C(=O)[C@@H]13` (stereo partly specified), for which the z-score is -0.643.

Consider `O=C1C2C=CC(C(O)c3ccccc3)N(Nc3ccccc3F)C2C(=O)N1c1ccccc1` (stereo unspecified), for which the z-score is -0.717.

On to `COCCOC(=O)N1C(=O)[C@@]2(c3cc(C#CC4=CCCCC4)ccc31)[C@H](c1ccc(O)cc1)N1[C@H](c3ccccc3)[C@H](c3ccccc3)OC(=O)[C@H]1[C@@H]2C(=O)N1CCN(c2ncccn2)CC1`, for which the z-score was -0.89.

In the case of `CC(C)C(=C=CC[C@H](O)c1cccc(OCCO)c1)C[C@H](O)c1cc(Cl)cc(Cl)c1O`, the z-score is -0.903.

As to `O=C(NCc1ccccc1)[C@@H]1c2ccccc2C(=O)N(Cc2ccccc2C(F)(F)F)[C@H]1c1ccc(CO)cc1`, the z-score was 0.275.

With `CC(C)Cc1ccc(CN2CC[C@@H](NC(=O)Nc3ccccc3)C2)cc1`, the z-score is -1.07.

For the compound `CCC(CC)C(O)C1C=CC2C(=O)N(c3ccccc3)C(=O)C2N1Nc1ccc(C(C)C)cc1` (stereo unspecified), the z-score was 0.667.
